This excerpt belongs to a sample that is enriched for hits.
RmlCD inh mix = inhibitors of RmlC and RmlD coupled enzymes; inhibition, % at 5.5 µM; AID 1532; 110,000 tested, 0.39% active; RmlC/RmlD coupled enzyme inhibition, 384-well mixture HTS; in the data active = inhibition above about 30%, passing the limit was not always enough
HIV RNase H inh = blocks HIV-1 RNase H cleavage of RNA/DNA duplex | AID 565 | inhibition, % at 10 µM | 65,000 tested, 1.9% active | P04585 | RT-RNase H RNA/DNA duplex cleavage, fluorescence; in the data active = inhibition above about 50%
* marks the source's active call; other numbers are inactive results; . = no result given; ! = not active in a repeat.

SMILES	RmlCD inh mix	HIV RNase H inh
CCOc1cccc2cc(-c3csc(NC(=O)CCC(=O)N4CCN(C)CC4)n3)c(=O)oc12	.	-1.7
CCC(Sc1nncn1C)C(=O)Nc1ccccc1OC (stereo unspecified)	-13.4	-5.5
CCOc1ccccc1N1Cc2cc(C)c(C)cc2C1	5.5	52.7*
COCCSc1ccccc1C(=O)Nc1cccnc1	1.2	.
Cc1ccc(S(=O)(=O)NC(=O)CSc2nc3ccccc3s2)cc1	-8.9	.
C=CCn1c(=O)[nH]c2cc(C(=O)N3CCN(c4ccc(C(C)=O)cc4)CC3)ccc2c1=O	.	34.8
CCN(C(=O)c1coc(=O)c(Br)c1)c1ccc2c(c1)OCO2	123.8*	2.4
CCCCCCc1cc2cc(-c3nnc(-c4cc(OC)c(OC)c(OC)c4)o3)c(=O)oc2cc1O	68.8*	.
CCOC(=O)c1sc(=S)n(-c2cc(F)ccc2F)c1N	-9.4	72.0*
O=C(Cc1ccccc1[N+](=O)[O-])NCCSCc1c(F)cccc1Cl	9.8	.
CCO[C@@H]1OC(C(=O)N2CCOCC2)=C[C@H](c2coc3ccccc3c2=O)[C@H]1CCCO	-13.7	.
COC1(OC)C=CC(=O)C=C1NC(=O)c1ccccc1OC(C)=O	-12.7	.
C=Cc1c(C)c2cc3[nH]c(cc4nc(cc5nc(cc1[nH]2)C(C)=C5CCC(=O)O)C(CCC(=O)O)=C4C)c(C)c3C=C	42.9*	.
O=C(Nc1cccnc1)c1ccccc1O	-7.8	.
Cc1ccc(-n2c(O)c(C=Nc3ccc4c(c3)OCO4)c3ccccc3c2=O)cc1C	37.0	.
COc1ccc(OCC(=O)Nc2cccc(-c3nc4ccccc4o3)c2)cc1	0.5	9.0
COc1ccc(Cn2c3nc4ccccc4nc3c3c(=O)n(Cc4ccco4)c(C)nc32)cc1	.	61.7*
Cn1c(=O)c2c(nc(SCC(=O)N3CCc4ccccc43)n2Cc2ccccc2)n(C)c1=O	.	-3.7
O=C(C1CCC(=O)N1Cc1ccccc1Cl)N1CCN(c2cccc(Cl)c2)CC1 (stereo unspecified)	5.4	-27.8
CCc1ccc(C2CC(=O)N3CN(c4ccccc4)CSC3=C2C#N)cc1 (stereo unspecified)	-6.3	61.5*
COCCN1CCn2c(nc3cc(NC(=O)NC4CCCCC4)ccc32)C1	59.4*	-14.5
N#Cc1nc(-c2cccs2)oc1N1CCOCC1	-7.8	-66.3
Cc1ccc2nc3c(cc(C(=O)NCCCn4ccnc4)n3C)c(=O)n2c1	61.6*	-3.4
CSc1nc2sc3c(c2c2nnnn12)CCC3	.	40.7
COc1ccc(-c2nnc(NC(=O)C3CCCO3)s2)cc1 (stereo unspecified)	-8.1	.
SMILES	RmlCD inh mix	HIV RNase H inh
Cc1ccccc1NC(=O)c1c(O)c2cccc3c2n(c1=O)CCC3	.	0.7
CCNC(=O)c1cc2c(=O)n3cccc(C)c3nc2n(Cc2ccc(C)cc2)c1=N	83.9*	-2.5
C=CCn1c(CCC(=O)Nc2ccc(C)c(Cl)c2)nnc1SCC(=O)Nc1ccccc1C	-13.0	.
c1ccc(COc2ccc(Nc3ncnc4nc[nH]c34)cc2)cc1	-17.6	-11.3
Cc1oc2c(O)c(O)ccc2c(=O)c1-c1ccccc1	3.5	69.6*
COc1ccccc1CCNC(=O)C1CCCO1 (stereo unspecified)	5.9	-8.7
N#CC1=C(N)Oc2cc3c(cc2C1c1ccc(Cl)cc1)OCO3 (stereo unspecified)	-13.9	55.0*
Cc1cccc(NC(=O)CSc2nc3ccccc3o2)c1	-12.8	.
CC(=O)c1cccc(NC(=O)N2CCCC2C(=O)NC2CCCCC2)c1 (stereo unspecified)	-0.8	-5.0
CCN(CC)CCCN1C(=O)c2oc3ccccc3c(=O)c2C1c1cc(OC)ccc1OC (stereo unspecified)	-9.6	2.8
O=C(COc1ccc2c(c1)OCO2)Nc1ccc2c(c1)oc1ccccc12	7.8	58.9*
CCCCNC(=O)CN(c1cccc(Br)c1)S(C)(=O)=O	-6.5	.
Cc1cccc(N2CCN(C(=O)C3CCCN(S(=O)(=O)c4cccc5cccnc45)C3)CC2)c1C (stereo unspecified)	.	-16.2
COc1cc(C2C(C#N)=C(N)Oc3cc(O)ccc32)cc2c1OCO2 (stereo unspecified)	-14.8	-46.0
COCC(=O)N(C)c1nnc(-c2ccc([N+](=O)[O-])cc2)s1	9.7	.
O=C(O)CCCCC1CCSS1 (stereo unspecified)	73.5*	.
C=CCNC(=O)c1onc(CSc2ccc(F)c(F)c2)c1C(=O)NCC=C	-6.1	.
CC(C)Cc1cc(C(=O)Nc2sc3c(c2C#N)CCC3)no1	7.5	.
COc1cc(C2C3=C(CC(C)(C)CC3=O)Nc3c2c(=O)[nH]c(=O)n3Cc2ccccc2)ccc1O (stereo unspecified)	.	67.5*!
CCOc1cccc(-c2nnc3sc(C4CCCCC4)nn23)c1	-9.5	59.1*
CCOC(=O)C1CCCN(C(=S)Nc2cc(C)cc(C)c2)C1 (stereo unspecified)	-30.5	.
O=C(O)CCC(=O)NC1CCCCC1NC(=O)CCC(=O)O (stereo unspecified)	.	0.8
COc1ccc(/C(O)=C2\C(=O)C(=O)N(c3cc(C)on3)C2c2cccc(OC)c2OC)cc1C (stereo unspecified)	5.9	0.9
C(=N\c1nc2ccccc2n1Cc1ccccc1)/c1cccs1	7.0	-73.2
O=c1c2ccccc2sn1-c1ccc(S(=O)(=O)N2CCCCC2)cc1	12.3	95.1*
SMILES	RmlCD inh mix	HIV RNase H inh
Cc1ccc2oc(-c3ccc(NC(=O)c4ccc5c(c4)OCO5)cc3)nc2c1	-34.9	64.4*
Cc1ccc(S(=O)(=O)NC(=O)COc2ccccc2C(N)=O)cc1	-11.0	-10.1
CCCCCCc1cc2cc(-c3nnc(-c4ccccc4O)o3)c(=O)oc2cc1O	162.2*	46.2
CCOc1ccc(C(O)C(CN2CCOCC2)c2ccccc2)cc1 (stereo unspecified)	6.0	.
CCCCCn1c(N2CCN(c3cccc(Cl)c3)CC2)nc2c1c(=O)[nH]c(=O)n2C	6.7	-10.0
CCOc1ccc(N2C(=O)CC(Sc3nccc(C)n3)C2=O)cc1 (stereo unspecified)	-6.4	-16.9
COc1cc(Cl)c(C)cc1NC(=O)CNC(=O)Cn1cnc2ccccc2c1=O	10.9	.
COC(=O)c1sc(=S)n(-c2cc(F)ccc2F)c1N	-1.3	72.2*
O=C(NCc1ccco1)c1sc(=S)n2c1[nH]c(=O)c1ccccc12	15.9	58.2*
Cc1ccc(C(=O)Cn2c(C(=O)/C=C/c3ccccc3)nc3ccccc32)cc1	-7.9	.
C#CCSc1nnc(C)c(C)n1	8.0	.
CC1(C)Cc2c(C#N)c(N3CCN(C(=O)c4ccccc4)CC3)nc(-c3ccco3)c2CS1	-25.4	56.3*
CC(O)(CC(=O)O)CC(=O)O	4.4	.
O=C1c2ccccc2C(=O)N1c1ccc(-c2nc3ccccc3o2)cc1	28.8	13.2
C/C(=N\O)C(=O)NCCN1CCCCC1	4.1	-0.8
CCCCCCC1NC(C(=O)O)CS1 (stereo unspecified)	-12.5	.

Screening data: PubChem BioAssay, several laboratories
